Only some compounds are listed: those with a hit (about 3.5% of all), similar ones and a draw of the others.
CHRM1 PAM: human CHRM1 positive allosteric modulation. AID 588819. actives 0.088% (n = 360,000). activation, % at 3 µM. CHO-K1 hM1, Fluo-8 calcium fluorescence, ACh EC20; 0% = ACh EC20, 100% = maximal ACh; in the data active = activation above about 19%, passing the limit was not always enough
SKN-1 block: inhibitors of C. elegans SKN-1. inhibition, % at 21.8 µM. actives 0.49% (n = 360,000). AID 624304. C. elegans VP596 Pgst-4::GFP/RFP ratio, acrylamide-induced, 24 h;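 active = interference check ratio from 0.5 to 1.5 plus GFP to RFP signal ratio inhibition reaching or exceeding a fixed threshold, cut at about 30% in these data, passing the limit was not always enough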
M1 ag: agonists of human M1 muscarinic receptor. P11229. CHO-K1 hM1, Fluo-8 calcium fluorescence, agonist mode; 0% DMSO, 100% acetylcholine EC100. activation, % at 3 µM. actives 0.33% (n = 360,000). AID 588814;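 active = activation above the run's mean compound activation plus 3 SD, cut at about 16% in these data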;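 note: peak over basal fluorescence ratio within a 140 s kinetic read after compound addition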
Myeloid diff 2: promotes myeloid progenitor differentiation. ER-HoxA9 myeloid progenitors, lysozyme-GFP differentiation, flow cytometry. calls only at 10 µM. actives 1% (n = 360,000);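 active = normalized GFP-positive differentiation at or above the plate's own cutoff, the solvent-only control mean plus 3 SD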;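 note: cells exposed to compound for four days before flow analysis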
ATG4B inhibitor: blocks human ATG4B protease cleavage of LC3 substrate; ATG4B cleavage of LC3-PLA2, NBD-HPC fluorescence, 1 h; inhibition, % at 8.33 µM; actives 0.51% (n = 340,000); AID 504462; in the data active = inhibition above about 40%
Target sequence (Q9Y4P1 whole entry, looked up): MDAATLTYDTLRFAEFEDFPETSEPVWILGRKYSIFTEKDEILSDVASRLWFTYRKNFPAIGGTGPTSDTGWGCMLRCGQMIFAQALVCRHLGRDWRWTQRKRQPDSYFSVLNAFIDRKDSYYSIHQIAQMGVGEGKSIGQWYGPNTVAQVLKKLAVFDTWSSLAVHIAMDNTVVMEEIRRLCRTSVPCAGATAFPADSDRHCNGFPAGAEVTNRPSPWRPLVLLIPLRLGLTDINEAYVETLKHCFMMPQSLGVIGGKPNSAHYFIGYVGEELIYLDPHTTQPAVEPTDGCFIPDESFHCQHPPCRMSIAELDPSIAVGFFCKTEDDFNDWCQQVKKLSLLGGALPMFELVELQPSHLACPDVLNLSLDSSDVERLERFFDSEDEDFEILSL
CHRM1 antagonist: blocks human M1 muscarinic receptor. P11229. CHO-K1 hM1, Fluo-8 calcium fluorescence, ACh EC80 antagonist. inhibition, % at 3 µM. actives 1.3% (n = 360,000). AID 588852;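 active = percent inhibition above its own plate's cutoff, namely the mean of that plate's compound wells plus 3 SD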;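 note: peak over basal fluorescence ratio during 140 s after agonist addition; 0% = ACh EC80 plus DMSO and 100% = DMSO alone without agonist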
Starred values were filed as active, the others as inactive.

CC(=O)Nc1cccc(NC(=O)CS(=O)(=O)c2cn(CC(=O)N3CCCC3)c3ccccc23)c1 was read as CHRM1 PAM 4, SKN-1 block 2, M1 ag -2, Myeloid diff 2 inactive, ATG4B inhibitor -8 and CHRM1 antagonist -6.
CCOC(=O)c1ccc(NC(=O)C2CCCN(S(=O)(=O)c3ccc(F)cc3)C2)cc1 (stereo not drawn) was read as CHRM1 PAM -17, SKN-1 block 7, M1 ag 2, Myeloid diff 2 inactive, ATG4B inhibitor -12 and CHRM1 antagonist 48*.
`CCN(CC)CC#CC(OC)(c1ccccc1)c1ccccc1` gave CHRM1 PAM -38, SKN-1 block -1, M1 ag -16, Myeloid diff 2 inactive, ATG4B inhibitor 6 and CHRM1 antagonist 100*.
`O=C(NCCc1ccc(C(F)(F)F)cc1)C1CCC(=O)N(CCCN2CCCC2=O)C1` (stereo not drawn) gave CHRM1 PAM 16, SKN-1 block 6, M1 ag -3, Myeloid diff 2 inactive, ATG4B inhibitor 6 and CHRM1 antagonist -24.
O=C(CCSCc1ccccc1Cl)N1CCN(c2cccc(Cl)c2)CC1 was read as CHRM1 PAM -1, SKN-1 block 22, M1 ag -3, Myeloid diff 2 inactive, ATG4B inhibitor 24 and CHRM1 antagonist 1.
COc1ccc(Nc2sc(C(=O)c3ccc(Cl)cc3)c(N)c2C(=O)Nc2ccccc2OC)cc1 was read as CHRM1 PAM -5, SKN-1 block 16, M1 ag 39*, Myeloid diff 2 inactive, ATG4B inhibitor 6 and CHRM1 antagonist 44*.
N#CCc1ccc(OCCCN2CCC(C(O)(c3ccccc3)c3ccccc3)CC2)cc1 was read as SKN-1 block -3 and Myeloid diff 2 inactive.
For NN=C(c1ccccc1)c1ccccc1 the results were CHRM1 PAM 12, SKN-1 block 7, M1 ag -4, Myeloid diff 2 inactive, ATG4B inhibitor 19 and CHRM1 antagonist -8.
O=C(C[n+]1ccccc1)c1ccc(NC(=O)c2ccccc2)cc1 was read as CHRM1 PAM 2, SKN-1 block 8, M1 ag -9, Myeloid diff 2 inactive, ATG4B inhibitor -3 and CHRM1 antagonist 2.
For Brc1ccc(-c2noc(COc3ccc4c(c3)CCC4)n2)o1 the results were CHRM1 PAM 19, SKN-1 block 3, M1 ag 7, Myeloid diff 2 inactive, ATG4B inhibitor -1 and CHRM1 antagonist -13.
Screening C[C@H](NC(=O)c1nc[nH]c1C(=O)NCCCCCNC(=O)OC(C)(C)C)C(=O)OCc1ccccc1 returned CHRM1 PAM -28, SKN-1 block 2, M1 ag -1, Myeloid diff 2 inactive, ATG4B inhibitor 4 and CHRM1 antagonist 45*.
`O=C(/C=C/c1ccc(F)cc1)NC(=S)NNC(=O)[C@H]1C[C@@H]1c1ccccc1` gave CHRM1 PAM -16, SKN-1 block 8, M1 ag 49*, Myeloid diff 2 inactive, ATG4B inhibitor -8 and CHRM1 antagonist 18.
CC(=O)Nc1ccccc1C(=O)C(=O)Nc1ccc(C(=O)NCC2CCCO2)cc1 (stereo not drawn) was read as CHRM1 PAM 2, SKN-1 block -7, M1 ag 0, Myeloid diff 2 active, ATG4B inhibitor -4 and CHRM1 antagonist 1.
For COC(=O)c1c(C)oc(C)c1S(=O)(=O)N(C)C1CCCCC1 the results were CHRM1 PAM 12, SKN-1 block -10, M1 ag -1, Myeloid diff 2 inactive, ATG4B inhibitor 3 and CHRM1 antagonist -15.
Screening CCOC(=O)C1CCCN(C(=O)C2COc3ccccc3O2)C1 (stereo not drawn) returned CHRM1 PAM 13, SKN-1 block 15, M1 ag -4, Myeloid diff 2 inactive, ATG4B inhibitor -2 and CHRM1 antagonist -14.
`Cc1cc(C)nc(N2C(=O)CC(C(C)c3ccccc3)C2=O)n1` (stereo not drawn) gave CHRM1 PAM 5, SKN-1 block 37*, M1 ag 1, Myeloid diff 2 inactive, ATG4B inhibitor -11 and CHRM1 antagonist 3.
Screening S=C(NCc1ccccc1)NC1CCCCC1 returned CHRM1 PAM 6, SKN-1 block -3, M1 ag -4, Myeloid diff 2 active, ATG4B inhibitor 4 and CHRM1 antagonist -10.
Screening CCCCCC(=O)Nc1ccc(N2CCN(CC)CC2)c(Cl)c1 returned CHRM1 PAM -23, SKN-1 block 0, M1 ag -7, Myeloid diff 2 inactive, ATG4B inhibitor 9 and CHRM1 antagonist 69*.
`Cc1ccnc(NC(=O)CCC(=O)N(CC(=O)NCc2ccccc2)Cc2ccc(F)cc2)c1` gave CHRM1 PAM 18, SKN-1 block 5, M1 ag 2, Myeloid diff 2 active, ATG4B inhibitor -6 and CHRM1 antagonist -3.
